Measurements published in article PMC7819943, “Rice protein-binding microarrays: a tool to detect cis-acting elements near promoter regions in rice”.
The full ranking holds about 35,000 sequences; the median of “fluorescence intensity (a.u.)” is about 10,000, and the highest 2% start at about 52,000. This excerpt belongs to a sample that is enriched for the highest values.

These sequences were tested against T1, OsWOX13 (Oryza sativa, UniProt Q5QMM3 1-267) (assay: protein-binding microarray (RPBM); PBS, 2% BSA, 51.3 ng/ul salmon testes DNA, 50 uM zinc acetate, 200 nM TF, 25 C, 1 h; high values mean tight binding). Conditions: protein: recombinant; tags: N-terminal polyhistidine and DsRed monomer fusion (pET32a); label: CyDye5-dUTP incorporated in the synthesized complementary strand; 3' TTTTT single-stranded linker to array surface; dsDNA, one strand shown.
T1 sequence: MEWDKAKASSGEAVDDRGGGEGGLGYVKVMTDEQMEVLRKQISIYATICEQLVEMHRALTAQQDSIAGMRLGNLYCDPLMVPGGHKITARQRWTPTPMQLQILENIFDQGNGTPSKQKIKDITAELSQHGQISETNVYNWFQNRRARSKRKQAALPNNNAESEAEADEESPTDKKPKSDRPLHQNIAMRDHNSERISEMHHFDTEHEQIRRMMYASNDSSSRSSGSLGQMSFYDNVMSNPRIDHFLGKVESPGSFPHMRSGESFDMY
Outline: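 Ni–NTA purification followed expression in E. coli BL21-CodonPlus of transcription factors fused N-terminally to a polyhistidine tag and DsRed. At 200 nM in PBS with 2% BSA, salmon testes DNA and 50 µM zinc acetate, the protein was incubated for 1 h at 25 °C with a custom Agilent array that had been primer-extended with Cy5-dUTP and blocked with 2% BSA. After washing, the array was read on an Axon 4000B scanner. The binding signal is per-feature fluorescence intensity in arbitrary units.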

Compared with “ATGTCATTTTAAAGTTTAATTAATTAGATAATTACCTTCTCGGAGTCACCTAGTGCAG”, “TCATCTAATTAATTGGCAAGGTGATATGCGTCCCTGAAAACGGAGTCACCTAGTGCAG” is higher in binding signal: 17500 fluorescence intensity (a.u.) for the first, 39500 fluorescence intensity (a.u.) for the second.

Compared with “GACAGTTTGATTTCCTCTTGTGTTTATGCATTATTTTGTGCGGAGTCACCTAGTGCAG”, “TATCAAATTTATCCATTTGTTAATGTTGTAATAATTAAAACGGAGTCACCTAGTGCAG” is higher in binding signal: 3640 fluorescence intensity (a.u.) for the first, 6890 fluorescence intensity (a.u.) for the second.

Compared with “CTGACTTTGTCATACGTCTATGATTTGCCACTGACTTTATCGGAGTCACCTAGTGCAG”, “CATTCTAATTAGCAATGGTCACCACGAATGATTAATGTAGCGGAGTCACCTAGTGCAG” is higher in binding signal: 4530 fluorescence intensity (a.u.) for the first, 28200 fluorescence intensity (a.u.) for the second.

First: ACATCTAATTTGAAATGGATGTAGTATATTCTAATTGCATCGGAGTCACCTAGTGCAG
Second: TGAATATGTCCCAAATTAATTGTCACAATGGAGTACTAATCGGAGTCACCTAGTGCAG
The binding signal of the first is higher: 17000 fluorescence intensity (a.u.) for the first, 3200 fluorescence intensity (a.u.) for the second.

Compared with “TATTAGATTGGCTATAGATGAATTGGAGCTAGTAGTTGGCCGGAGTCACCTAGTGCAG”, “TAGATTGGCTATAGATGAATTGGAGCTAGTAGTTGGCTATCGGAGTCACCTAGTGCAG” is lower in binding signal: 46700 fluorescence intensity (a.u.) for the first, 25400 fluorescence intensity (a.u.) for the second.

First: AATATTAGATTGGCTATAGATGAATTGTAGCTAGTAGTTGCGGAGTCACCTAGTGCAG
Second: CTGCTGCTTGATTATTTGGGTTCAACTGGCAAGAACTATGCGGAGTCACCTAGTGCAG
The binding signal of the first is higher: 54100 fluorescence intensity (a.u.) for the first, 8890 fluorescence intensity (a.u.) for the second.

First: TGGGTGATTGATTAGTACTACTGCTGCATCTGCACTGCATCGGAGTCACCTAGTGCAG
Second: GTGATTGATGCCGCCTGGGTTAGTTCAACTATTGCTGCATCGGAGTCACCTAGTGCAG
The binding signal of the first is lower: 38400 fluorescence intensity (a.u.) for the first, 55400 fluorescence intensity (a.u.) for the second.

Going from “TCAAAATCAGTTTGAGTAAATTTTATTTTGGTTCAACTTTCGGAGTCACCTAGTGCAG” to “ATTTTGATTAAATGGTGATCAGCCAAAGCATTTGCCATCCCGGAGTCACCTAGTGCAG”, the binding signal rises from 6800 fluorescence intensity (a.u.) to 39300 fluorescence intensity (a.u.).

Compared with “TATTCAATCATCCAAGGTTTGCATATCATTGACCGGCGTGCGGAGTCACCTAGTGCAG”, “GGCGACAAGACAGATAGACAGAAGCCATTCATATCGAACCCGGAGTCACCTAGTGCAG” is lower in binding signal: 14400 fluorescence intensity (a.u.) for the first, 5190 fluorescence intensity (a.u.) for the second.

Compared with “CTTTGACAGACAGATATCCATTCATACGTGCACAGGCGACCGGAGTCACCTAGTGCAG”, “GCTCCGGCGAGGCGAGGTCGGAGATCCCACCGCCGTGTCGCGGAGTCACCTAGTGCAG” is higher in binding signal: 55300 fluorescence intensity (a.u.) for the first, 65500 fluorescence intensity (a.u.) for the second.

First: CCACCGTGATTTTCGCTCCCATCACCGCGCGAGGACTCCGCGGAGTCACCTAGTGCAG
Second: GGTCGCCGGATCGCGGGAGGGAGGGAGGGAGGGAGGGAGGCGGAGTCACCTAGTGCAG
The binding signal of the first is lower: 3320 fluorescence intensity (a.u.) for the first, 7230 fluorescence intensity (a.u.) for the second.

First: CAAAACTAAAATGTTATCATATAATTATATATTTAAGACCCGGAGTCACCTAGTGCAG
Second: ATTCATATAATTTGTATCACCTCAATAATAATTGGTATCACGGAGTCACCTAGTGCAG
The binding signal of the first is lower: 8760 fluorescence intensity (a.u.) for the first, 14700 fluorescence intensity (a.u.) for the second.

First: GACAAATTTACAGTAGTTTAACTTTAAGCAAAGTCAAAACCGGAGTCACCTAGTGCAG
Second: TATACAATTATTTAAACAAAATTACCACTTTGCTACAACTCGGAGTCACCTAGTGCAG
The binding signal of the first is lower: 6260 fluorescence intensity (a.u.) for the first, 8450 fluorescence intensity (a.u.) for the second.

Going from “TTTTAATTACTGATCTTCTTACAATTGCTTTTATGCTGTCCGGAGTCACCTAGTGCAG” to “CCGCAATTATTGGCCCTTAATTGTGAGGTTAATCCGTGGCCGGAGTCACCTAGTGCAG”, the binding signal rises from 19700 fluorescence intensity (a.u.) to 60900 fluorescence intensity (a.u.).

Going from “AAGGTTAATTGGATCCATGCCACGCGAATTGTGGCAAATCCGGAGTCACCTAGTGCAG” to “TACTGCTGGATTGAATTAATGGATCAAGACTGAATTTATCCGGAGTCACCTAGTGCAG”, the binding signal falls from 22100 fluorescence intensity (a.u.) to 12100 fluorescence intensity (a.u.).

Going from “CAATTAATTGCTTATCCGTGGCCTTGATCAATTACTGTGCCGGAGTCACCTAGTGCAG” to “TTATGTAATTATTATTTATTTTATTGTGACTTAATTTATCCGGAGTCACCTAGTGCAG”, the binding signal falls from 56600 fluorescence intensity (a.u.) to 15500 fluorescence intensity (a.u.).

Compared with “AGTCAATCAGTCAATCTGGACCGTCCACGGCAGAAGAAGTCGGAGTCACCTAGTGCAG”, “GGATTATCAATCAAGCAAGCAAACAAACACTAAGGAAACCCGGAGTCACCTAGTGCAG” is lower in binding signal: 30700 fluorescence intensity (a.u.) for the first, 15000 fluorescence intensity (a.u.) for the second.

Going from “GAATAATCAATTGCCGAATACGTTCTGGACATGGATATTGCGGAGTCACCTAGTGCAG” to “CCTGGCTGATCGATAATTAATCCGTCCTCGCCGTCGCCATCGGAGTCACCTAGTGCAG”, the binding signal rises from 6880 fluorescence intensity (a.u.) to 15400 fluorescence intensity (a.u.).

First: ATATTGATTAGGCTCTCGGCTCTCTATTTAACCAACTGAACGGAGTCACCTAGTGCAG
Second: CTGATTGATTTAGCGGCTCAACATATATACCAAGGCGGCGCGGAGTCACCTAGTGCAG
The binding signal of the first is lower: 34300 fluorescence intensity (a.u.) for the first, 61100 fluorescence intensity (a.u.) for the second.

Going from “GGGAAGGCGGCGATTGATTTGATTTGACCAAGATTGGTCGCGGAGTCACCTAGTGCAG” to “GAACTAATCACAAATTTCCACCATACAATGCCGCTGTACTCGGAGTCACCTAGTGCAG”, the binding signal falls from 28700 fluorescence intensity (a.u.) to 13300 fluorescence intensity (a.u.).

Compared with “CATCAATCATGATTGAAGATGATTCAAGGTTGAGAGGACCCGGAGTCACCTAGTGCAG”, “CTGATTAACTCTTCAATCAAATCCCTAACTTGAGTGCATGCGGAGTCACCTAGTGCAG” is higher in binding signal: 53900 fluorescence intensity (a.u.) for the first, 57200 fluorescence intensity (a.u.) for the second.

Going from “GACTAACACCCTAGACTGATTAATCAAAGCATTGTGCATGCGGAGTCACCTAGTGCAG” to “TCACATTCTTGCATGATTGAACACTCCCTTTCATCCCTCACGGAGTCACCTAGTGCAG”, the binding signal rises from 16800 fluorescence intensity (a.u.) to 18900 fluorescence intensity (a.u.).

Compared with “AATTTACGATTGATTATTCATTCAGTGAGGCGCATGCGGTCGGAGTCACCTAGTGCAG”, “GTCATGTGATTGATGATTCAGCATCCCTTGAGGCTCAGTGCGGAGTCACCTAGTGCAG” is higher in binding signal: 32700 fluorescence intensity (a.u.) for the first, 53600 fluorescence intensity (a.u.) for the second.

Going from “TGCCTTTGATTAATGTCATGATGTCACATGCTGAGATTCACGGAGTCACCTAGTGCAG” to “ATGCAGTAATTAATCAATTAACTAATTAACTCACCCCATGCGGAGTCACCTAGTGCAG”, the binding signal rises from 11900 fluorescence intensity (a.u.) to 47800 fluorescence intensity (a.u.).

Going from “TACAATCACATTCAATTTGAAAAGAGAAGATGGCTCTTGGCGGAGTCACCTAGTGCAG” to “CTTGATGATTAATCAATTCAATCTTGGCTGTCATGAGAGGCGGAGTCACCTAGTGCAG”, the binding signal rises from 9800 fluorescence intensity (a.u.) to 62000 fluorescence intensity (a.u.).

First: GAGGCCAATCAGGTTGATGATGAAGAGGATGATTTCAGCGCGGAGTCACCTAGTGCAG
Second: AAATGAGATGACAATGATGATGATGATGGTTTCATCACCCCGGAGTCACCTAGTGCAG
The binding signal of the first is higher: 18200 fluorescence intensity (a.u.) for the first, 4620 fluorescence intensity (a.u.) for the second.

First: ATTTAGACAGGTTCCAACCTCCTTGATAACAGTTAAAACCCGGAGTCACCTAGTGCAG
Second: TTTTAGGTTAATTACTTCTATTGGTCAACTCAATATGCAGCGGAGTCACCTAGTGCAG
The binding signal of the first is higher: 7950 fluorescence intensity (a.u.) for the first, 5660 fluorescence intensity (a.u.) for the second.
